# Measurements published in the supplement of paper PMC8728848.
# Only a selection was taken, and the strongest signals are over-represented in it overall.
# B1: Endo180d1-D4 (Homo sapiens), Q9UBG0 (protein)
# chain: MGPGRPAPAPWPRHLLRCVLLLGCLHLGRPGAPGDAALPEPNVFLIFSHGLQGCLEAQGGQVRVTPACNTSLPAQRWKWVSRNRLFNLGTMQCLGTGWPGTNTTASLGMYECDREALNLRWHCRTLGDQLSLLLGARTSNISKPGTLERGDQTRSGQWRIYGSEEDLCALPYHEVYTIQGNSHGKPCTIPFKYDNQWFHGCTSTGREDGHLWCATTQDYGKDERWGFCPIKSNDCETFWDKDQLTDSCYQFNFQSTLSWREAWASCEQQGADLLSITEIHEQTYINGLLTGYSSTLWIGLNDLDTSGGWQWSDNSPLKYLNWESDQPDNPSEENCGVIRTESSGGWQNRDCSIALPYVCKKKPNATAEPTPPDRWANVKVECEPSWQPFQGHCYRLQAEKRSWQESKKACLRGGGDLVSIHSMAELEFITKQIKQEVEELWIGLNDLKLQMNFEWSDGSLVSFTHWHPFEPNNFRDSLEDCVTIWGPEGRWNDSPCNQSLPSICKKAGQLSQGAAEEDHGCRKGWTWHSPSCYWLGEDQVTYSEARRLCTDHGSQLVTITNRFEQAFVSSLIYNWEGEYFWTALQDLNSTGSFFWLSGDEVMYTHWNRDQPGYSRGGCVALATGSAMGLWEVKNCTSFRARYICRQSLGTPVTPELPGPDPTPSLTGSCPQGWASDTKLRYCYKVFSSERLQDKKSWVQAQGACQELGAQLLSLASYEEEHFVANMLNKIFGESEPEIHEQHWFWIGLNRRDPRGGQSWRWSDGVGFSYHNFDRSRHDDDDIRGCAVLDLASLQWVAMQCDTQLDWICKIPRGTDVREPDDSPQGRREWLRFQEAEYKFFEHHSTWAQAQRICTWFQAELTSVHSQAELDFLSHNLQKFSRAQEQHWWIGLHTSESDGRFRWTDGSIINFISWAPGKPRPVGKDKKCVYMTASREDWGDQRCLTALPYICKRSNVTKETQPPDLPTTALGGCPSDWIQFLNKCFQVQGQEPQSRVKWSEAQFSCEQQEAQLVTITNPLEQAFITASLPNVTFDLWIGLHASQRDFQWVEQEPLMYANWAPGEPSGPSPAPSGNKPTSCAVVLHSPSAHFTGRWDDRSCTEETHGFICQKGTDPSLSPSPAALPPAPGTELSYLNGTFRLLQKPLRWHDALLLCESHNASLAYVPDPYTQAFLTQAARGLRTPLWIGLAGEEGSRRYSWVSEEPLNYVGWQDGEPQQPGGCTYVDVDGAWRTTSCDTKLQGAVCGVSSGPPPPRRISYHGSCPQGLADSAWIPFREHCYSFHMELLLGHKEARQRCQRAGGAVLSILDEMENVFVWEHLQSYEGQSRGAWLGMNFNPKGGTLVWQDNTAVNYSNWGPPGLGPSMLSHNSCYWIQSNSGLWRPGACTNITMGVVCKLPRAEQSSFSPSALPENPAALVVVLMAVLLLLALLTAALILYRRRQSIERGAFEGARYSRSSSSPTEATEKNILVSDMEMNEQQE
# How the values were obtained:
# Experiment in all cases: glycan array binding signal (z-score within array); higher = stronger binding
# Conditions in all cases: glycan notation: IUPAC condensed, linker removed
# [1] = molecular target: Fuc(a1-2)Gal(b1-4)Fuc(a1-3)]GlcNAc(b1-2)Man(a1-3)[Fuc(a1-2)Gal(b1-4)[Fuc(a1-3)]GlcNAc(b1-2)Man(a1-6)]Man(b1-4)GlcNAc(b1-4)GlcNAc
# Outline: (§1)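 Columns mapping to the same glycan were averaged after glycan names were converted to IUPAC-condensed notation. The data come from 3228 arrays in the Consortium for Functional Glycomics database, limited to those with an available protein sequence. Binding is reported as a within-array Z-score averaged across arrays of one protein sequence and across linkers.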
# [2] = molecular target: Fuc(a1-2)Gal(b1-4)GlcNAc(b1-3)[Fuc(a1-3)[Gal(b1-4)]GlcNAc(b1-6)]Gal(b1-4)Glc
# Outline: as §1
# [3] = molecular target: Fuc(a1-2)Gal(b1-4)[Fuc(a1-3)]GlcNAc(b1-3)Gal(b1-4)[Fuc(a1-3)]GlcNAc
# Outline: as §1
# [4] = molecular target: Fuc(a1-2)[Gal(a1-3)]Gal(b1-3)GlcNAc(b1-6)GalNAc
# Outline: as §1
# [5] = molecular target: Fuc(a1-2)[Gal(a1-3)]Gal(b1-4)GlcNAc(b1-2)Man(a1-3)[Fuc(a1-2)[Gal(a1-3)]Gal(b1-4)GlcNAc(b1-2)Man(a1-6)]Man(b1-4)GlcNAc(b1-4)[Fuc(a1-6)]GlcNAc
# Outline: as §1
# [6] = molecular target: Fuc(a1-2)[Gal(a1-3)]Gal(b1-4)GlcNAc(b1-3)GalNAc
# Outline: as §1
# [7] = molecular target: Fuc(a1-2)[Gal(a1-3)]Gal(b1-4)[Fuc(a1-3)]GlcNAc(b1-3)GalNAc
# Outline: as §1
# [8] = molecular target: Fuc(a1-3)[Gal(b1-4)]GlcNAc
# Outline: as §1
# [9] = molecular target: Gal(a1-3)Gal(b1-3)GlcNAc(b1-6)GalNAc
# Outline: as §1
# [10] = molecular target: Gal(a1-3)[Gal(a1-4)]Gal(b1-4)GlcNAc
# Outline: as §1
# Gal(a1-4)GlcNAc = molecular target: Gal(a1-4)GlcNAc
# Outline: as §1
# Gal(a1-6)Glc = molecular target: Gal(a1-6)Glc
# Outline: as §1
# [11] = molecular target: Gal(b1-3)[Fuc(a1-4)]GlcNAc(b1-3)Gal(b1-3)[Fuc(a1-4)]GlcNAc
# Outline: as §1
# [12] = molecular target: Gal(b1-4)GlcNAc(b1-2)Man(a1-3)[Gal(b1-4)GlcNAc(b1-2)Man(a1-6)][GlcNAc(b1-4)]Man(b1-4)GlcNAc(b1-4)[Fuc(a1-6)]GlcNAc
# Outline: as §1
# [13] = molecular target: Gal(b1-4)GlcNAc(b1-2)Man(a1-6)Man(b1-4)GlcNAc(b1-4)GlcNAc
# Outline: as §1
# [14] = molecular target: Gal(b1-4)GlcNAc(b1-3)Gal(b1-3)GlcNAc
# Outline: as §1
# [15] = molecular target: Gal(b1-4)GlcNAc(b1-6)Gal(b1-4)GlcNAc
# Outline: as §1
# [16] = molecular target: Gal3S(b1-4)[Fuc(a1-3)]Glc6S
# Outline: as §1
# Gal3S6S(b1-4)GlcNAc6S = molecular target: Gal3S6S(b1-4)GlcNAc6S
# Outline: as §1
# Gal6S(b1-4)GlcNAc6S = molecular target: Gal6S(b1-4)GlcNAc6S
# Outline: as §1
# [17] = molecular target: GalNAc(a1-3)GalNAc(b1-3)Gal(a1-4)Gal(b1-4)GlcNAc
# Outline: as §1
# GalNAc(b1-6)GalNAc = molecular target: GalNAc(b1-6)GalNAc
# Outline: as §1
# GalNAc4S6S(b1-4)GlcNAc = molecular target: GalNAc4S6S(b1-4)GlcNAc
# Outline: as §1
# [18] = molecular target: GlcNAc(b1-2)Man(a1-3)[GlcNAc(b1-2)Man(a1-6)]Man(b1-4)GlcNAc(b1-4)[Fuc(a1-6)]GlcNAc
# Outline: as §1
# [19] = molecular target: GlcNAc(b1-3)Gal(b1-4)GlcNAc(b1-3)Gal(b1-4)GlcNAc(b1-2)[GlcNAc(b1-3)Gal(b1-4)GlcNAc(b1-3)Gal(b1-4)GlcNAc(b1-6)]Man(a1-6)[GlcNAc(b1-3)Gal(b1-4)GlcNAc(b1-3)Gal(b1-4)GlcNAc(b1-2)Man(a1-3)]Man(b1-4)GlcNAc(b1-4)[Fuc(a1-6)]GlcNAc
# Outline: as §1
# [20] = molecular target: GlcNAc(b1-3)Gal(b1-4)GlcNAc(b1-3)[GlcNAc(b1-3)Gal(b1-4)GlcNAc(b1-3)]GalNAc
# Outline: as §1
# [21] = molecular target: GlcNAc(b1-4)[GlcNAc(b1-6)]GalNAc
# Outline: as §1
# [22] = molecular target: Man(a1-2)Man(a1-3)[Man(a1-6)]Man(a1-6)[Man(a1-2)Man(a1-3)]Man(b1-4)GlcNAc(b1-4)GlcNAc
# Outline: as §1
# [23] = molecular target: Man(a1-3)[Man(a1-6)]Man(b1-4)GlcNAc(b1-4)[Fuc(a1-6)]GlcNAc
# Outline: as §1
# [24] = molecular target: Neu5Ac(a2-3)Gal(b1-3)GalNAc(b1-4)Gal(b1-4)Glc
# Outline: as §1
binder,measurement,setting,value
B1,glycan array binding signal (z-score),[1],4.92
same,glycan array binding signal (z-score),[2],2.16
same,glycan array binding signal (z-score),[3],1.23
same,glycan array binding signal (z-score),[4],0.628
same,glycan array binding signal (z-score),[5],-0.162
same,glycan array binding signal (z-score),[6],0.423
same,glycan array binding signal (z-score),[7],4.86
same,glycan array binding signal (z-score),[8],-0.373
same,glycan array binding signal (z-score),[9],0.29
same,glycan array binding signal (z-score),[10],0.096
same,glycan array binding signal (z-score),Gal(a1-4)GlcNAc,-0.552
same,glycan array binding signal (z-score),Gal(a1-6)Glc,0.11
same,glycan array binding signal (z-score),[11],3.87
same,glycan array binding signal (z-score),[12],-1.03
same,glycan array binding signal (z-score),[13],0.463
same,glycan array binding signal (z-score),[14],0.375
same,glycan array binding signal (z-score),[15],-1.39
same,glycan array binding signal (z-score),[16],0.973
same,glycan array binding signal (z-score),Gal3S6S(b1-4)GlcNAc6S,4.83
same,glycan array binding signal (z-score),Gal6S(b1-4)GlcNAc6S,2.48
same,glycan array binding signal (z-score),[17],-0.306
same,glycan array binding signal (z-score),GalNAc(b1-6)GalNAc,-0.31
same,glycan array binding signal (z-score),GalNAc4S6S(b1-4)GlcNAc,3.2
same,glycan array binding signal (z-score),[18],5.6
same,glycan array binding signal (z-score),[19],4.5
same,glycan array binding signal (z-score),[20],-0.76
same,glycan array binding signal (z-score),[21],-1.12
same,glycan array binding signal (z-score),[22],-0.036
same,glycan array binding signal (z-score),[23],0.638
same,glycan array binding signal (z-score),[24],-3.76
